From PubChem BioAssay
Dicer processing: inhibitors of Dicer pre-microRNA processing, primary screen, biochemical, cat-ELCCA, chemiluminescence. 6% of 47,000 active. cat-ELCCA pre-miR-21 Dicer processing; hits give high values. z-score at 25 µM; in the data active means z-score above about 3, passing the limit was not always enough;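 further: higher signal means more uncleaved substrate so more Dicer inhibition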
Hits are given with their value; 0 = inactive. The full list was thinned out, with hits kept by preference.

SMILES	Dicer processing
CCS(=O)(=O)Nc1c(C)n(C)n(-c2ccccc2)c1=O	0
Cc1cc(C)n2nc(Sc3ccc([N+](=O)[O-])cn3)nc2n1	0
COC(=O)c1nn(-c2ccc(OC)cc2)c(=O)c2c(NC(C)=O)sc(C)c12	0
C=CCOC(=O)c1sc(N2C(=O)c3oc4ccccc4c(=O)c3C2c2cccc(Cl)c2)nc1C (stereo unspecified)	0
O=C(Nc1ccc(OC(=O)N2CCOCC2)cc1)N1CCOCC1	0
COc1ccc(C(=O)/C=C(\C(=O)c2ccccc2)c2ccccc2)cc1CN1CCOCC1	0
CCN(CC)CCNc1ncnc2c1sc1nc(C)c3c(c12)CC(C)(C)OC3	0
CC(C)NC(=O)CSc1nccc(-c2cccs2)n1	0
COc1ccc(C=Nc2cccc(NC(=O)c3ccccc3O)c2)cc1	0
COc1ccc(NC(=O)c2ccc([N+](=O)[O-])o2)c(OC)c1	0
O=C(Nc1cc(F)c(Cl)cc1NC(=O)c1ccccc1Cl)c1ccccc1Cl	0
CCOC(=O)c1sc(S(C)(=O)=O)c2c1CCc1cnoc1-2	0
CCC1SC2=NC(C)=C(C(=O)OCCOC)C(c3ccc(OCc4ccccc4)cc3)N2C1=O (stereo unspecified)	0
N#Cc1c(F)cccc1NC1CCN(Cc2ccccc2)CC1	0
O=C(NCCN1CCOCC1)c1cc2nc(-c3ccc(Br)cc3)cc(C(F)(F)F)n2n1	0
Cc1nn(C)c(N/N=C/c2cc(Br)cs2)c1[N+](=O)[O-]	0
COc1ccc(C2CC(=O)C3=C(C2)Nc2ccccc2NC3c2ccc(OC)cc2OC)cc1 (stereo unspecified)	3
CCOC(=O)c1c(NC2SC(=O)N(c3ccccc3)C2=O)sc(C)c1C (stereo unspecified)	0
Cc1ccc(/C(O)=C2/C(=O)C(=O)N(CC3CCCO3)C23C(=O)N(C)c2ccccc23)cc1F (stereo unspecified)	0
COc1ccc2c(c1)-c1c(sn(-c3ccccc3OC)c1=S)C(C)(C)N2	6.6
Cc1cccnc1Nc1nc(-c2ccncc2)cs1	0
CCOC(=O)c1cc(C#N)c(Sc2ccccc2NC(=O)c2ccccc2)nc1C(F)(F)F	0
COc1cccc(-c2nnc(SCc3cccc(Cl)c3)o2)c1	0
CC(C)CCn1c(N2CCCCC2)nc2c1c(=O)[nH]c(=O)n2C	0
COc1ccc(C2CC(=O)C3=C(C2)Nc2nc4ccccc4n2C3c2ccccc2)cc1OC (stereo unspecified)	0
SMILES	Dicer processing
Cc1ccc2c(c1)C(=O)C(c1ccc3ccccc3n1)C2=O (stereo unspecified)	0
CCOc1c(Nc2cccc(OC)c2)c(=O)c1=O	0
NNC(=O)c1cn2cc(C(F)(F)F)cc(Cl)c2n1	4.8
C[C@]12CC[C@@H](O)CC1CCC1C2CC[C@](C)(C(=O)O)C1/C=C1/Nc2ccccc2C1=O (stereo partly specified)	0
COc1nccnc1NS(=O)(=O)c1ccc(NC(=O)c2ccc(Br)cc2)cc1	0
C#CC1(NS(=O)(=O)c2ccc(SCC(=O)OCC)c([N+](=O)[O-])c2)CCCCC1	0
NNC(=O)CNC(=O)c1ccc(Br)cc1	4.8
CCOC(=O)CN1C(=O)CC(c2cc(OC)c(OC)c(OC)c2)CC1=O	0
CC(=O)OCC(=O)[C@@]1(O)CC[C@H]2[C@@H]3CCC4=CC(=O)CC[C@]4(C)C3(F)[C@@H](O)C[C@@]21C (stereo partly specified)	0
CC1=C(C(=O)Nc2ccccn2)C(c2ccc(Br)cc2)C2=C(CC(C)(C)CC2=O)N1 (stereo unspecified)	4.1
CC(C)c1ccc(C(=O)CC2(O)C(=O)Nc3ccccc32)cc1 (stereo unspecified)	0
Cc1ccc(S(=O)(=O)Nc2ncccc2OCc2ccc(Cl)c(Cl)c2)cc1	0
O=C(COC(=O)c1cccc2cccc(Sc3ccccc3)c12)c1ccc(Br)cc1	0
Cc1noc(/C=C/c2ccc(N3CCCC3)cc2)c1[N+](=O)[O-]	3.3
COc1ccc(/C=C/c2nc(-c3ccncc3)no2)cc1OC	0
Cc1ccc(C(=O)CSc2nc3ccccc3c(=O)[nH]2)cc1C	0
O=C(/C=C(\CC(=O)c1ccc(F)cc1)c1ccccc1)c1ccc(F)cc1	0
O=C1c2cccc3cccc(c23)C(=O)N1c1ccccc1O	0
O=C(Nc1ccc(F)cc1F)N1CCN(Cc2ccccc2)CC1	3
CCOC(=O)c1sc(N2C(=O)c3oc4ccc(C)cc4c(=O)c3C2c2ccc(O)cc2)nc1C (stereo unspecified)	0
COc1ccc(Oc2coc3cc(OC(=O)c4ccc(Br)cc4)ccc3c2=O)cc1	5.41
O=c1oc(-c2ccc(Br)cc2)nc2ccccc12	3
CCOC(=O)c1sc2sc(-c3ccn[nH]3)c(C)c2c1C	0
CC(C)(C)C(=O)Nc1c(Cl)c(Cl)cc(Cl)c1Cl	0
CCCCc1c(O)nc(SCCN(CC)CC)n(-c2ccccc2)c1=O	3.3
SMILES	Dicer processing
Nc1ccc(Sc2ccccc2)nc1Sc1ccccc1	0
CCCc1cc(Br)c(-n2cccc2)c(Br)c1	0
C=CCOc1ccc(C2c3c(oc4ccc(F)cc4c3=O)C(=O)N2Cc2ccc3c(c2)OCO3)cc1 (stereo unspecified)	0
N#Cc1c(-c2ccc(Cl)cc2)nc(Nc2ccc(Cl)cc2)[nH]c1=O	0
CC12c3ccccc3C(c3ccccc31)C1C(=O)NN(c3ccccc3)C(=O)C12 (stereo unspecified)	0
CCCCCC(=O)Nc1nc2c(s1)CCc1ccccc1-2	0
CCOc1ccc(-c2cc(OC(=O)c3ccccc3F)c3c(C)oc(C)c3c(=O)c2)cc1	0
C#CCN1C(=O)C(O)(CC(=O)c2c(C)cc(C)cc2C)c2ccccc21 (stereo unspecified)	4.3
COc1cc(/C=N/N=C2/SC(CC(=O)O)C(=O)N2C)cc(OC)c1OC (stereo unspecified)	0
COc1ccc(C2CC(=O)C3=C(C2)Nc2ccccc2NC3c2ccc(O)cc2)cc1 (stereo unspecified)	0
CCCSc1ccc2nc(NC(=O)CSc3nc(SC)ns3)[nH]c2c1	0
C=CCn1c(N)c(C(=O)N/N=C/c2cccs2)sc1=S	0
Brc1c(-c2ccccc2)nc2ccccn12	0
O=C(Oc1ccccc1)OC1CCS(=O)(=O)C1 (stereo unspecified)	4
O=C(c1ccc(F)cc1)C(C(=O)N1CCCCC1)n1cc(Cl)ccc1=O (stereo unspecified)	0
COc1ccc(C(=O)Oc2cccc3cccnc23)cc1OC	0
COc1ccc(C2CC(=O)C3=C(C2)NC(C)=C(C#N)C3c2cc3c(cc2Cl)OCO3)cc1 (stereo unspecified)	0
Cc1nn(S(=O)(=O)c2ccc(Cl)cc2)c(C)c1Cc1c(Cl)cccc1Cl	0
Cc1c(C)c(C)c(S(=O)(=O)Nc2ccc(Cl)cc2Cl)c(C)c1C	0
Cc1ccc(-c2nc(NC(=O)CSc3nnc4ccccn34)ns2)cc1	0
CC(=O)Nc1cc2c(s1)CCCC2	0
OCCNc1ncnc2c1c(-c1ccccc1)c(-c1ccccc1)n2Cc1ccco1	5.89
C=CCN1C(=O)C2(/C(=C(/O)c3ccc(OC)cc3)C(=O)C(=O)N2CCOC)c2ccccc21 (stereo unspecified)	0
Cc1ccc(C(=O)COC(=O)c2cc(Cl)ccc2O)cc1C	4
CCOc1ccc(S(=O)(=O)N2CN3CCN(C3)C2)cc1	3.2
O=C(O)C1CC(=O)N(c2ccc(Oc3ccccc3)cc2)C1 (stereo unspecified)	0
